Experimental data: PubChem BioAssay AID1117263 (The Scripps Research Institute Molecular Screening Center, 2014)
The campaign covered roughly 2,300 compounds. About 300 (13%) were called active.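 Rule for the calls: active = mean inhibition of the replicates above the hit cutoff set in the primary screen (cut at about 17% in these data); inactive = the rest.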 The list is a sample of the results.

target: Sialate O-acetylesterase (Homo sapiens) (UniProt Q9HAT2); experiment: sialate O-acetylesterase blockers re-tested – biochemical, fluorescence polarization, FP-Rh probe, triplicate, confirmation (AID 1117263); settings: SIAE FP-Rh activity-based probe, at 9.66 µM, hits give high values;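 note: 0% = SIAE with DMSO and probe and 100% = probe without SIAE; inhibitors lower polarization as more probe stays unbound to SIAE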
Sequence (Q9HAT2 whole entry, looked up): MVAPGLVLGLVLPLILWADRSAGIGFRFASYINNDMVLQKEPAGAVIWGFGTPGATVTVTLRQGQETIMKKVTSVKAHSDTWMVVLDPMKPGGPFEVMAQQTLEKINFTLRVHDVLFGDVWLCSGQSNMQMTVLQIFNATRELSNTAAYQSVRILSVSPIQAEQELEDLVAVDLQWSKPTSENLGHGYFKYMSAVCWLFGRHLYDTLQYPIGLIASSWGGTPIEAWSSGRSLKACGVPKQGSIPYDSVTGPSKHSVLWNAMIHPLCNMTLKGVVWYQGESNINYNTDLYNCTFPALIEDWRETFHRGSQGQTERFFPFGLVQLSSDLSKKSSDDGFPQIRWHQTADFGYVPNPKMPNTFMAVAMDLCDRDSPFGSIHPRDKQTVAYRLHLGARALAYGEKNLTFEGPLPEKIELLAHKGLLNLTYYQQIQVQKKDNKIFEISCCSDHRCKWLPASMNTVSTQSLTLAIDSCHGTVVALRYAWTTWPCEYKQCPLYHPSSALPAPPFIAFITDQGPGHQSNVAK

SMILES | inhibition
CC(C)c1cc(N=O)cc(C(C)C)c1O | -26.2% (inactive)
O=C(O)Cc1sc(-c2ccccc2)nc1-c1cccs1 | -3.2% (inactive)
Cc1ccc(OCC(=O)Nc2ccc(-c3nnc(-c4ccco4)o3)cc2)cc1 | -15.4% (inactive)
CCN(CC)CCCC(C)n1c2nc(=O)[nH]c(=O)c-2nc2cc(Cl)ccc21 (centres undefined) | 25.5% (active)
Cc1ccc(C(=O)N/C(=C/c2ccc(-c3cccc([N+](=O)[O-])c3)o2)C(=O)NCCCN(C)C)cc1 | 0.77% (inactive)
O=C(CSc1ccc(-c2ccco2)nn1)Nc1cccc(F)c1 | 0.25% (inactive)
O=C(CC[C@H]1O[C@@H](n2ccc(=O)[nH]c2=O)[C@H](O)[C@@H]1O)N[C@H](Cc1ccccc1)C(=O)NCCCN1CCCC1=O | 32.5% (active)
O=C(NN=C1CCC(=NNC(=O)c2cccnc2)CC1)c1cccnc1 | 6.57% (inactive)
COc1cc(C(=O)Nn2c(O)c(C3=c4ccccc4=NC3=O)sc2=S)ccc1O | 34.8% (active)
COC(=O)C(C)Sc1ccc2nnc(-c3cccc(F)c3)n2n1 (centres undefined) | -0.98% (inactive)
O=C1CCCC(O)=C1N=Nc1ccc(S(=O)(=O)N2CCOCC2)cc1 | 3.36% (inactive)
C/C=C/c1ccc(OCC(=O)OCC(=O)Nc2c(C)nn(-c3ccccc3)c2C)c(OC)c1 | 3.24% (inactive)
CCOc1ccc(Cn2c(SCCCCC#N)nc3c2c(=O)n(C)c(=O)n3C)cc1OCC | 3.27% (inactive)
O=C(N/N=C/c1sc(N2CCCCC2)nc1-c1cccs1)c1cccnc1 | 16.6% (inactive)
Cc1ccc(/C=N/NC(=O)c2cc3ccccc3cc2O)o1 | 3.65% (inactive)
Oc1ccc2ccc3cccc[n+]3c2c1 | 4.67% (inactive)
CC(=O)Nc1cccc([N+](=O)[O-])c1 | 1.2% (inactive)
Cc1ccnc(NS(=O)(=O)c2ccc(NC(=O)c3ccc(S(=O)(=O)N4CCOCC4)cc3)cc2)n1 | 1.77% (inactive)
c1ccc2[nH]c(-c3nc4ccccc4[nH]3)nc2c1 | 5.66% (inactive)
CC1CCCCC1NC(=O)/C(C#N)=C/C=C/c1ccccc1[N+](=O)[O-] (centres undefined) | -0.36% (inactive)
CCn1c(=O)n(CC)c2cc(N3CCCC3)c(NC(=O)c3ccccc3Br)cc21 | 2.42% (inactive)
COc1ccc(-c2cc(C(=O)NC(Cc3c[nH]c4ccccc34)C(=O)O)c(C)o2)cc1OC (centres undefined) | 10.6% (inactive)

SMILES | inhibition
COc1ccc(C2OCC3(CO2)SC(=O)NC3=O)cc1OC (centres undefined) | -9.1% (inactive)
Oc1ccc(C2Nc3cccc4cccc(c34)N2)cc1 | 29.6% (active)
CCOc1ccc(NC(=O)C/C(C)=N/NC(=O)Cc2cccs2)cc1 | 4.73% (inactive)
CCOC(=O)C1Sc2[nH]c(=O)sc2C(c2ccc(Cl)cc2)C1C(=O)OCC (centres undefined) | 5.84% (inactive)
CCCCn1c(N)c(N(CC(C)C)C(=O)CSc2ccc([N+](=O)[O-])cc2)c(=O)[nH]c1=O | 4.78% (inactive)
COc1ccccc1/C=C/C=N/NC(=O)CN1CCN(Cc2ccccc2)CC1 | -1.91% (inactive)
CNS(=O)(=O)c1ccc2c(c1)[nH]c(=S)n2C | 8.04% (inactive)
S=C(NCCCc1cnc[nH]1)NCCCN(Cc1ccc(Cl)c(Cl)c1)c1ccc(Br)cn1 | 30.6% (active)
Oc1ccc(N=Cc2c(O)ccc3ccccc23)cc1 | -1.4% (inactive)
Cn1cccc1/C=N/NC(=O)CNc1cccc2ccccc12 | 5.62% (inactive)
COc1ccc(/C=N/NC(=O)c2ccncc2)cc1CN1CCCc2ccccc21 | 22.8% (active)
CC(C)/C=N/NC(=O)c1cc(Br)ccc1O | 4.2% (inactive)
COc1cc(/C=N\Nc2nc(-c3cccs3)c(NC(C)=O)s2)ccc1O | 13.2% (inactive)
Nc1ccc2nc3c(=O)[nH]c(=S)[nH]c3nc2c1 | 32.7% (active)
CC(=O)CSc1nnc(CSc2ncccn2)n1C1CCCCC1 | -1.2% (inactive)
O=C1CCN(C(=S)NCCc2ccccc2)CC1 | -3.6% (inactive)
C=CCN1C(=O)[C@@H](CC(=O)NCC2CCCCC2)[C@]2(C(=O)OC)CCCCC=C12 | 4.13% (inactive)
COc1ccc(C2C(C(C)=O)=C(O)C(=O)N2CCc2c[nH]c3ccccc23)cc1 (centres undefined) | 0.13% (inactive)
Cc1cccc(C)c1NC(=O)CN(C)C(=O)CCC(=O)c1ccccc1 | -0.52% (inactive)
Cc1cc2ccccc2n1CCNC(=O)COc1ccc2ccccc2c1 | 9.71% (inactive)
Cc1cccc(C2c3c(n(C)c(=O)n(C)c3=O)N=C3c4ccccc4C(=O)C32)c1 (centres undefined) | -3.19% (inactive)
NNc1nc2c(Cl)cccc2s1 | 5.82% (inactive)

SMILES | inhibition
COc1ccc2[nH]c(=S)cc(C)c2c1 | -5.42% (inactive)
CC(C)=CCCC1(C)C=Cc2c(ccc3c2[nH]c2cc(O)c(C)cc23)O1 (centres undefined) | 2.11% (inactive)
O=C1CC(c2ccccc2)=NN1c1ccc([N+](=O)[O-])cc1 | -0.43% (inactive)
CCN(C(=O)COC(=O)C1CCN(S(=O)(=O)c2ccc(C)c(C)c2)CC1)C1CCS(=O)(=O)C1 (centres undefined) | 2.26% (inactive)
CCn1c(SC)nc(O)c(C(c2ccc(OC)c(O)c2)c2c(O)nc(SC)n(CC)c2=O)c1=O | -4.61% (inactive)
O=C(NC(=S)Nc1ccc(NC(=O)c2cccs2)cc1)c1ccc([N+](=O)[O-])cc1 | 15.2% (inactive)
CN(Cc1ccc(C(F)(F)F)cc1)C(=O)[C@H]1O[C@@H](n2cnc3c(N)ncnc32)[C@H](O)[C@@H]1O | 68.3% (active)
COc1ccc(CCNc2ncnc3nc[nH]c23)cc1OC | -2.94% (inactive)
Cc1nc2cc(NCc3cccs3)ccc2n1C | -2.47% (inactive)
CC(C)CCNC(=O)C1CCCN(S(=O)(=O)c2ccc(F)cc2)C1 (centres undefined) | 1.12% (inactive)
COCCOC(=O)c1sc(=S)n(CCOC)c1N | 9.71% (inactive)
Cc1ccc(N=C2NC(=O)/C(=C/C=C/c3ccco3)S2)cc1C | -34.3% (inactive)
CCOc1ccccc1Nc1ccc(C(=O)O)cc1[N+](=O)[O-] | -0.47% (inactive)
Oc1ccc(CNc2ccccc2O)cc1 | -1.96% (inactive)
CCCCC[C@H](C)N1C[C@@H](COCc2ccccc2)Oc2cc(N3CC[C@@H](N(C)C)C3)ccc2S1(=O)=O | 23.2% (active)
O=C(NNc1c2ccccc2nc2ccccc12)c1cc2ccccc2cc1O | 13.8% (inactive)
NS(=O)(=O)c1ccc(NC(=O)COC(=O)c2c3c(nc4ccccc24)/C(=C\c2ccc4c(c2)OCO4)CCC3)cc1 | -152% (inactive)
COc1ccc(Cc2nc3ccc(C(=O)N4CCC(N(C)C)C4)cc3o2)cc1 (centres undefined) | -0.71% (inactive)
CCOc1ccc(Nc2nc(Cc3nnc(SCC(=O)NC4CCCC4)n3C)cs2)cc1 | 5.78% (inactive)
O=C(N/N=C/c1ccc(O)c2ccccc12)c1cccnc1 | -1.25% (inactive)
CCOc1ccc(Nc2nc(Cc3nnc(SCC(=O)c4ccc(C)cc4)o3)cs2)cc1 | 5.41% (inactive)
CCC(C)c1ccc(O)c(/C=N/O)c1 (centres undefined) | 8.65% (inactive)

SMILES | inhibition
CC(C)(O)C#Cc1ccc(C(=O)N2CCC(C(N)=O)(N3CCCCC3)CC2)cc1 | 2.82% (inactive)
COc1cccc(/C=N/Nc2cc(C)nc(-c3ccccc3O)n2)c1O | -14.6% (inactive)
Nc1ncnc2c1ncn2[C@@H]1O[C@H](C(=O)NCC(F)(F)F)[C@@H](O)[C@H]1O | 44.1% (active)
CCOC(=O)C1=C(c2ccccc2)O/C(=C(/C(=O)OC)C(F)(F)F)S1 | -7.25% (inactive)
Cc1nc2ccc(C(=O)N3CCSCC3)cc2s1 | -7.27% (inactive)
CCOC(=O)N1CCN(C(=O)CSc2ccc(Cl)cc2)CC1 | -2.01% (inactive)
Cc1nc(-c2ccc(Cl)cc2)sc1C(=O)NN | -2.12% (inactive)
CN(C)c1ccc(N/C=C/C(=O)C(F)(F)F)cc1 | 2.35% (inactive)
CNC(=S)NNC(=O)c1oc2nc(-c3ccccc3)cc(-c3ccco3)c2c1N | 3.72% (inactive)
CCOC(=O)C(=O)C1C(=O)Nc2ccccc21 (centres undefined) | 6.34% (inactive)
Cn1c(NN)nc2sc3c(c2c1=O)CCC3 | 11.8% (inactive)
CC1(C)C/C(=C(/C#N)C(N)=O)CCO1 | -3.01% (inactive)
CN1c2ccc(C=O)c3c(C=O)ccc(c23)N(C)C1(C)C | 4.27% (inactive)
CCOC(=O)C1=C(C)N=C2c3ccccc3C(=O)C2C1c1ccc(Br)cc1 (centres undefined) | 7.01% (inactive)
Oc1ccc(/C=N/N(Cc2ccccc2)c2ccccc2)cc1 | 9.47% (inactive)
CNC(=S)N/N=C/c1cn(Cc2ccc(C)cc2)c2ccccc12 | 9.36% (inactive)
Cc1cc2ccccn2c1C(=O)c1cccc(F)c1 | -0.9% (inactive)
COc1ccc(-c2csc(Nc3ccc(O)cc3)n2)cc1 | 2.15% (inactive)
CC(=O)Nc1ccc(S(=O)(=O)Nc2ccc(N3CCCCC3)cc2)cc1 | 4.68% (inactive)
Oc1ccccc1C1=NN(c2ccccc2)C(c2ccccc2)C1 (centres undefined) | 6.69% (inactive)
Cc1ccc(NC(=S)NCCN2CCOCC2)cc1 | 2.38% (inactive)
O=c1[nH]n(-c2ccc([N+](=O)[O-])cc2)c(=O)c2ccccc12 | 19% (active)

SMILES | inhibition
Cc1[nH]c2ccccc2c1C(=O)CSCC(=O)O | -9.03% (inactive)
COC(=O)C1=C(NC(=O)C(C)(C)C)CCS1 | 0.95% (inactive)
COc1ccc(NC(=O)/C(N=Nc2cccc(S(=O)(=O)Nc3ccc(SC(F)F)cc3)c2)=C(\C)O)cc1 | -11.2% (inactive)
CCOc1cc(N2CCOCC2)c(OCC)cc1NC(=O)COc1cccc2cccnc12 | 8.9% (inactive)
COc1ccc2nc(Nc3nc4cc5c(cc4s3)OCCO5)sc2c1 | 0.67% (inactive)
O=C(O)c1ccccc1N=N/C(=N/Nc1cc(S(=O)(=O)O)ccc1O)c1ccccc1 | 9.57% (inactive)
CC(=O)Nc1ccc(Nc2cc(C)nc(Nc3ccc(NC(C)=O)cc3)n2)cc1 | 4.83% (inactive)
Oc1ccc(N=Cc2sc3ccccc3c2Cl)cc1 | -0.14% (inactive)
S=C(Nc1ccc(Br)cc1)NC1CCN(Cc2ccccc2)CC1 | 2.28% (inactive)
Cc1ccc(Nc2nc(-c3ccc(O)cc3O)cs2)nc1 | 9.2% (inactive)
COc1ccc(N2CCN(c3ccc([N+](=O)[O-])nc3)CC2)cc1 | 8% (inactive)
Cc1ccc(C2Nc3cccc4cccc(c34)N2)cc1 | 7.48% (inactive)
CC(NS(=O)(=O)c1ccc(Cl)cc1)C(=O)Nc1ccc2c(c1)OCCO2 (centres undefined) | -0.44% (inactive)
COc1ccc(OC)c(CN2CCN(C(=O)CNC(=O)c3cc(C)cc(C)c3)CC2)c1 | -0.63% (inactive)
CCOC(=O)c1c(C)nn(-c2ncccc2NC(=O)CCC(=O)O)c1C | -3.52% (inactive)
CCOC(=O)/C(N=Nc1cc(C(=O)O)cc(C(=O)O)c1)=C(\O)CCl | 2.21% (inactive)
CN(CC(=O)Nc1cccc(F)c1)CC(=O)Nc1cccc([N+](=O)[O-])c1 | 1.24% (inactive)
NNC(=O)c1oc2nc(-c3ccccc3)cc(-c3ccco3)c2c1N | 56% (active)
O=C(Nc1cccc(Cc2ccccc2)c1)Nc1ccc2nc([C@@H]3O[C@H](CO)[C@@H](O)[C@H](O)[C@H]3O)[nH]c2c1 | 10.5% (inactive)
O=C(Nc1ccccc1N1CCCC1)c1ccc(F)c(S(=O)(=O)N2CCOCC2)c1 | -3.75% (inactive)
C[C@@H]1O[C@@H](OC[C@H]2O[C@@H](Oc3c(-c4ccc(O)cc4)oc4cc(O)cc(O)c4c3=O)[C@H](O)[C@@H](O)[C@@H]2O)[C@H](O)[C@H](O)[C@H]1O | 6.07% (inactive)
